# This is part of a sample that, as a whole, favours compounds with a hit. Of some 83,000 tested, about 20% had one in any assay.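 Note: values are percent growth. 100 is the growth of untreated cells, values between 100 and 0 indicate rising inhibition; between -100 and 0 indicates cell death.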 Activity calls are given as the source filed them. Rule for the calls: active = growth percent below 10; inactive = the rest.
# Tested on: NCI/ADR-RES ovarian
# Test: NCI-60 one-dose screen, 48 h (100 = growth as untreated, 0 = no growth, -100 = all killed)
# Details: 10 µM unless noted
row,Compound,growth
1,Cc1cccc(-c2ccccc2Oc2ccc3nnc(Cl)n3n2)c1,102% (inactive)
2,C[C@H](NC(=O)c1ccc2c(-c3ccc(C(F)(F)F)cc3)cccc2c1)c1ccccn1,32.5% (inactive)
3,Cc1ccc(C(=O)Nc2cc(-c3ccccc3)cc(C(F)(F)F)c2)cc1C#Cc1cnc2cccnn12,63.2% (inactive)
4,O=[N+]([O-])c1cccc(-c2nnc3c(/C=C/c4ccc(F)cc4)nc4ccccc4n23)c1,87.4% (inactive)
5,O=C1Nc2cc(-c3ccc(NS(=O)(=O)c4ccc(C(F)(F)F)cc4)cc3)ccc2/C1=C/c1ccc[nH]1,40.5% (inactive)

# Tested on: T-47D breast
# Test: as above
# Details: 10 µM unless noted
row,Compound,growth
1,CC1=C(C(=O)Nc2ccccc2)C(c2cccc3ccccc23)n2c(nc3ccccc32)N1 (configuration not stated),88.9% (inactive)
2,COc1ccc(NC(=O)CSc2nnc(-c3ccc(-c4nc5ccccc5[nH]4)cc3)o2)cc1,78.6% (inactive)
3,COc1cc2cc(C(=O)N3C[C@@H](CCl)c4c3cc(OC(=O)N(C)CCSSCCN3CCOCC3)c3ccccc43)[nH]c2c(OC)c1OC,-6.52% (active)
4,CC(=O)C[n+]1cccc2c3ccccc3ccc21,77.2% (inactive)
5,CC[C@]12C=CCN3CC[C@]4(C(=C(C(=O)OC)C1)Nc1cc(OC)c([C@@H]5[C@H]6O[C@H]6[C@@]6(CC)CC(C(=O)OC)=C7Nc8cc(O)ccc8[C@@]78CCN5[C@@H]68)cc14)[C@@H]32,2.37% (active)
6,Cc1ccccc1Nc1nnc(-c2c[nH]c3ccccc23)o1,39.7% (inactive)
7,COc1cncc(-c2ccc3ncnc(N4CCc5ccc(Cl)cc54)c3c2)c1,14.1% (inactive)

# From PubChem BioAssay (NCI)
